# Laboratory results published in ChEMBL document CHEMBL4513216, “Probing the Open Global Health Chemical Diversity Library for Multistage-Active Starting Points for Next-Generation Antimalarials” (ACS Infect Dis, 2020).
# The campaign covered roughly 69,000 compounds. About 8,600 (12%) showed an effect of 50% or more. Shown is part of a subset that was picked to be rich in strong results.
# Tested on: Plasmodium berghei
# Assay: Screen against P. berghei liver stage (PbLuc), transformed with Luciferase, at 10uM
# Format: functional, HepG2
# Settings: tested at 10 uM
row,SMILES,INHIBITION [%]
1,O=C(O)c1cn(CC2CCCN(c3ccc4ccccc4n3)C2)nn1 (centres undefined),46.6
2,COCCN1CCC2(COCc3cnc(N4CCOCC4)nc32)C1 (centres undefined),52.3
3,COC(=O)CNC(=O)c1scnc1C,2.93
4,Nc1cnc(-c2cccc3c2CCNC3)cn1,-0.178
5,CNCCc1nc2cc(F)ccc2[nH]1,-2.37
6,Cc1nc(CN2CCN(C(=O)CCc3nc(C(C)(C)C)no3)CC2)cs1,30.8
7,CN(Cc1ccc(F)cc1)C(=O)Nc1cccnc1N1CCCC1,-2.33
8,COCCN1CCN(Cc2nccs2)[C@H]2CS(=O)(=O)C[C@H]21,55.7
9,CC(C)n1cnc2c1C(C(=O)N(C)C)N(Cc1ccccc1)CC2 (centres undefined),4.61
10,Fc1cccc(CNCC2OCCc3cn(CC4CCOCC4)nc32)c1 (centres undefined),68.4
11,O=C(CCC1CCCC1)NCCn1nc(C2CCNC2)c2nccnc21 (centres undefined),67.1
12,COc1cccc(CN2CC(O)CN(C(=O)C3CC3)CC2=O)c1OC (centres undefined),-1.23
13,O=C(N[C@@H]1CC[C@@H](N2CCOCC2)[C@@H]1O)c1cnn2cccnc12,38.8
14,CC(=O)N1CCN([C@@H]2CCC[C@@H](NC(=O)c3cccnc3)[C@H]2O)CC1,8.53
15,COCCN1CCCC1c1nccnc1Nc1ncc(C)s1 (centres undefined),8.53
16,O=C(NCCO)C1(CC2CC(c3ccc(F)cc3)=NO2)CCOCC1 (centres undefined),22.8
17,Cc1ccsc1C(=O)N1CCC(O)(CN2CCc3ccccc3C2)C1 (centres undefined),33.7
18,CCN1CCCC(O)(CN(C)Cc2ccccc2F)C1 (centres undefined),8.46
19,COC(=O)C1CCCN1C(=O)c1ccc(-n2nc(C)cc2C)cc1 (centres undefined),-16.8
20,Cc1nccc(C2CCCCN2Cc2ccc(F)cc2)n1 (centres undefined),41.2
21,CC(C)c1cc(N2CCC[C@H](N)C2)n2nccc2n1,13
22,COc1ncc(NS(=O)(=O)c2ccc(OC)c(C)c2)c(OC)n1,69.6
23,C=c1occc1=C1NN=C2SC(C#N)C(N)=NN21 (centres undefined),-14.8
24,O=C(O)c1ccccc1-c1ccc(CN2CC(c3ccncn3)C2)o1,6.1
25,COc1cc(C)nc(N2CCN(C(=O)CN(C)C(C)C)CC2)n1,59.9

row,SMILES,INHIBITION [%]
1,CN(CC(=O)Nc1ccc(Br)cn1)C(=O)C(C)(C)C,-17.6
2,CCc1ccc(NC(=O)C(C)Nc2cccc3c2OCCO3)cc1 (centres undefined),21.3
3,O=C(O)CCc1ccc(S(=O)(=O)Nc2cnn(CC3CC3)c2)cc1,5.51
4,CC(C)n1c(=O)c2ccccc2n(CCN(C)C)c1=O,-0.29
5,CCCc1nc(C)c(C(=O)NCCNc2ncccc2C#N)s1,-24.2
6,Cc1cc(C)c2c(NCc3nncn3C3CCCCC3)ncnc2n1,-41.4
7,CC(C)c1ccc(CN2CCC3(CCCN(c4nncs4)C3)C2)cc1 (centres undefined),60.4
8,O=C(CC1CC1)NCc1cn2c(n1)CN(Cc1cccc(F)c1)CC2,50.9
9,Cc1cccc(C(=O)N2CCCn3c(CN4CCCCC4)nnc3C2)c1,25.2
10,Cc1ccc(C(=O)NCCN2CCOCC2)cc1N(C)S(C)(=O)=O,55.5
11,COCCN(CCOC)C(=O)c1ccoc1C,-0.551
12,Cc1nc(C)c(C(=O)N2CCN(CCOc3ccccc3C)CC2)o1,66.3
13,COCCCC1(CO)CCCN(Cc2nccs2)C1 (centres undefined),75.2
14,COCCNc1ccc(CC2CCNC2)cn1 (centres undefined),-26.2
15,CC(=O)Nc1ncc(S(=O)(=O)N2CCC(C)CC2)s1,61.2
16,CCCC(=O)N1CCC(O)(Cn2c(CC)nc3ccccc3c2=O)CC1,41.5
17,O=C1C(NS(=O)(=O)c2ccc(F)c(F)c2)CCN1Cc1ccccc1 (centres undefined),21.5
18,Cc1ccccc1N1CC2(CCCCN2CC2CC2)CC1=O (centres undefined),5.63
19,O=C(O)CSC1CCc2ccccc2NC1=O (centres undefined),18.4
20,CCc1nc(C2CCCN2C(=O)c2nccnc2N)no1 (centres undefined),-3.18
21,COc1ccc2c(c1)CCN2Cc1nc2c(cnn2C)c(=O)[nH]1,33.8
22,CO[C@H]1CNC[C@@H]1NC(=O)CCc1nc(-c2ccccc2)no1,0.426
23,O=C(CN1CCCCCC1)N1CCc2nnc(C3CCCNC3)n2CC1 (centres undefined),30.4
24,Cc1cc(N2CCc3c(ncn3C)C2)nc(N)n1,-14.9
25,CC1=N[C@@]2(CC[C@@H]3CN(Cc4ccccc4F)C[C@@H]32)C(=O)N1CC1CC1,20.1

row,SMILES,INHIBITION [%]
1,Cc1occc1C(=O)N1CCC2(CCCN(Cc3cccs3)C2)C1 (centres undefined),-60.9
2,CS(=O)(=O)N[C@@H]1CCN(Cc2cccnc2)[C@H]1Cc1cccnc1,45.1
3,Cc1cnn(CCNCC(=O)NCC2(c3ccccc3)CC2)c1,17.5
4,Nc1nc2nc(C3CCCN(C(=O)c4cncs4)C3)ccc2s1 (centres undefined),18.3
5,c1ccc2sc(N3CCCC(Cn4cncn4)C3)nc2c1 (centres undefined),54.5
6,COc1ccc(C(=O)Nc2c(C)nc3cccc(C)n3c2=O)cc1,31.7
7,CC(NC(=O)Cc1ccccc1F)(C(N)=O)c1cccc(Cl)c1 (centres undefined),32
8,CC(C)c1csc(C2CCCN(C(=O)c3ncccn3)C2)n1 (centres undefined),31.9
9,CCc1ccccc1CN1CC[C@@]2(O)CCN(S(=O)(=O)N(C)C)C[C@H]2C1,44.6
10,CN(Cc1ccco1)C1CCC12CCN(C(=O)c1ccco1)CC2 (centres undefined),-77.5
11,COCc1cc(N2CCOC(c3ccc(Cl)cc3)C2)ncn1 (centres undefined),8.64
12,c1nc(COCC2CC2)c2n1CCCN(CC1CC1)C2,11.5
13,CCOc1ccc(-c2nc(CN(C)Cc3c(C)noc3C)cs2)cc1,88.5
14,O=C(CCCOc1ccccc1F)NCCCC(=O)Nc1cn[nH]c1,51.7
15,Cc1ccsc1CN1CC[C@H]2O[C@H](C(=O)N3CCCO3)CC[C@H]21,-18.4
16,Cn1ncc(NCc2cccc(COC(C)(C)C)c2)c(Cl)c1=O,80.6
17,N#Cc1cccc(C(=O)N2CCc3c(COCC4CC4)cncc3C2)c1,18.7
18,CCC(NC(=O)c1cc(OC)c2c(c1)OCCO2)c1cccs1 (centres undefined),24.3
19,CC(C)Nc1n[nH]c2nc(C3CCN(C(=O)c4ccccn4)C3)ccc12 (centres undefined),-7.66
20,CN(C)C(=O)c1nn(C)c2c1CN(Cc1cccs1)C2,-6.23
21,CCN(C)S(=O)(=O)N1CCCC(CO)(CC=C(C)C)C1 (centres undefined),-3.96
22,CCN(C)c1ncnc2c1CCN(C(=O)c1ccsc1)CC2,14.9
23,Cc1n[nH]c(C2CN(Cc3nnc(C4CC4)n3C)CCO2)n1 (centres undefined),33.7
24,Fc1cnc(N2CCCC3(CN(Cc4cccs4)CCO3)C2)nc1 (centres undefined),32.5
25,Cc1cccnc1[C@]1(O)CC[C@H]2CN(Cc3cccc(Cl)c3Cl)C[C@H]21,15.9

row,SMILES,INHIBITION [%]
1,N#Cc1ncn(CC(=O)Cc2c(F)cccc2Cl)n1,26.8
2,CC(C)N1CCC(C(=O)N2CCc3c(nc(CC4CC4)[nH]c3=O)C2)CC1,53.8
3,Cc1ccc(S(=O)(=O)NCC(C)(C)N)c(F)c1,8.51
4,COc1ccccc1C1=NOC(CC2(C(=O)NCCO)CCOCC2)C1 (centres undefined),8.72
5,CS(=O)(=O)NCCC(=O)Nc1ccccc1N1CCc2ccccc21,40.5
6,Cc1nc(CN2CCOCC3(CCN(c4cnccn4)CC3)C2)cs1,-11.6
7,c1nc2c(c(-c3ccsc3)n1)CCN(Cc1ccoc1)CC2,20.1
8,Cc1cc(-n2cncn2)n2ncnc2n1,47.1
9,CCCc1ccc(C(C)Nc2ncnc3c2CCNC3)cc1 (centres undefined),74.7
10,Cc1cc(I)c2c(c1)C(=O)C(CN1CCCC1)(CN1CCCC1)CO2,-55.3
11,COc1cc2c(c(OC)c1OC)CCN(CCN1CCCCC1)CC2,54.8
12,O=C(CCc1cc2n(n1)CCCNC2)N1CCN(C2CCCC2)C(=O)C1,-34.8
13,COc1cc(C)ccc1OCc1nc(C(=O)N2CCC(C)CC2)co1,5.33
14,CC(C)N(C)Cc1cnc2n1CCN(Cc1cccc(F)c1)C2,-22.1
15,CC(C)CS(=O)(=O)CCNc1ncccn1,10.3
16,c1ccc(-c2nnc3sc(CCN4CCCCCC4)nn23)cc1,30.8
17,CCc1n[nH]c(C2CN(CCc3ccncc3)CCO2)n1 (centres undefined),23.6
18,c1nc2c(c(C3CC3)n1)CCN(Cc1ccc3c(c1)OCO3)CC2,21.8
19,CCc1cnc(N2CC[C@@H]3CN(C(C)=O)CCO[C@@H]3C2)nc1,45.8
20,COc1ccccc1CN1CCCC2(Cc3ccccc3CNC2=O)C1 (centres undefined),11
21,CNC(=O)Nc1cc(-c2ccc(Br)cc2)nn1CCO,-4.74
22,c1n[nH]cc1CCCN1CCC(OC2CCCCC2)CC1,11.8
23,CCC1CN(CC(=O)NCc2ccco2)CCO1 (centres undefined),36.6
24,Cc1ncc(-c2ccnc(NCCc3ccc(F)cc3)n2)c(=O)[nH]1,72.3
